PubChem BioAssay (NCATS)
A number with no mark means an inactive call. Results filed as inconclusive are left out. Active and inactive are the calls of the source. Unless noted, calls follow the shape of the dose curve; as a rule, active = well fitted curve in either direction with a large enough effect (not every such curve was filed as active); inconclusive = small, poorly fitted or top-dose-only effect, or another doubt; inactive = flat fitted curve, though single readings scatter.

Assays:
[1] = AP1 Signaling Pathway (AID 357); details: ME-180 AP-1-bla reporter, EGF-induced, beta-lactamase ratio, 5 h; at 17.2 µM (top of the series) unless noted; also: % is scaled to controls: 0 for no effect and ±100 for the full control effect
How it was run: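 A ratiometric CCF4 readout (405 nm excitation; 460 and 530 nm emission) quantified AP-1-driven beta-lactamase in ME-180 cells after 5 h with compound and EC50 EGF; AC50 values were derived for activators and inhibitors.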

[2] = target: Glucocorticoid receptor (Homo sapiens) (UniProt P04150); assay: GR-GFP Redistribution (AID 450;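 active = compounds whose dose series gives a full or clear partial fitted curve of increased nuclear translocation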; also: potency is read from the fitted curve at half-maximal effect)
Chain of Glucocorticoid receptor (Homo sapiens) (P04150 whole entry, looked up): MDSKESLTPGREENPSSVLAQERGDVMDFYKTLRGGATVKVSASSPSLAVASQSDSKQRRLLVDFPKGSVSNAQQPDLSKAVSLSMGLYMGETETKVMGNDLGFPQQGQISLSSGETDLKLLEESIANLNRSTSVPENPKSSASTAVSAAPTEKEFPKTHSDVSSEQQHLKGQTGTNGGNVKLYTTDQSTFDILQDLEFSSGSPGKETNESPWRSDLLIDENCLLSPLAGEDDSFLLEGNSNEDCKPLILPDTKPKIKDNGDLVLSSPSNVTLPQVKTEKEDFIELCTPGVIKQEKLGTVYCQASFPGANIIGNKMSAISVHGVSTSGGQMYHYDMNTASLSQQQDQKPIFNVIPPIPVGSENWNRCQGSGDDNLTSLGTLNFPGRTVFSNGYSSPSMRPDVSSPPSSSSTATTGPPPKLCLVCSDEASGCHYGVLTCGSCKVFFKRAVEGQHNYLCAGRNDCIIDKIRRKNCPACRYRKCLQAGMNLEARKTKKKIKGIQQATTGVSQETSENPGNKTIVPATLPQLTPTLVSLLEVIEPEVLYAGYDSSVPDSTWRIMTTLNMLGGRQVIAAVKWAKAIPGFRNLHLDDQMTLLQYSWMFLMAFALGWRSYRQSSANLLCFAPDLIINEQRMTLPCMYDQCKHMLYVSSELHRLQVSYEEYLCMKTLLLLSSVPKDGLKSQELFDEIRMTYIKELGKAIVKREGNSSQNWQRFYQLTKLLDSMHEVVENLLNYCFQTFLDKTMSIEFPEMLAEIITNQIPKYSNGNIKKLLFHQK

[3] = Stat Signaling Pathway (AID 446); details: ME-180 SIE beta-lactamase reporter, IL-6 stimulated, 5 h; at 17.2 µM (top of the series) unless noted;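 also: ME-180 cervical cancer cells given 40 pM IL-6 alongside compound; SIE-controlled beta-lactamase reporter measured as 460/530 nm FRET emission ratio; % is scaled to controls: 0 for no effect and ±100 for the full control effect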
How it was run: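 FRET read-out (405 nm excitation, 460/530 nm emission) of a beta-lactamase reporter under a STAT-inducible element in ME-180 cervical carcinoma cells. Cells with compound receive 40 pM IL-6 for 5 h. Values are normalised to AC90 stimulation and AC90 JAK-inhibitor controls.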

[4] = qHTS Assay for Identification of Small Molecule Agonists for Hypoxia Response Element Signaling Pathway (AID 914; active = well fitted activation curve with a large enough effect in the signal ratio, with a control signal flat, not every such curve was filed as active; the % refers to the signal ratio; also: potency is read from the fitted curve at half-maximal effect; as to activation: % of control where 0% means no effect); details: ME-180 (cervical carcinoma) HRE-bla reporter, beta-lactamase ratio, CoCl2, 17 h; activation: stronger effect = higher value
How it was run: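 Compounds in a titration series were added to ME-180 reporter cells alongside an EC50 level of CoCl2. After 17 hours, beta-lactamase activity was read as the 460nm/530nm emission ratio of CCF4, giving AC50 values.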

SMILES: CCOc1ccc(S(=O)(=O)NC(C)(C)C)cc1-c1nc2c(C(C)(C)C)nn(C)c2c(=O)[nH]1
- activity change, negative = inhibition [1]: -8.82%
- Potency [2]: > 20.6 µM

SMILES: Clc1ccc(-c2nnc3sc(Cc4cccs4)nn23)cc1
- activity change, negative = inhibition [1]: 2.06%
- Potency [2]: > 20.6 µM

SMILES: Oc1oc(-c2ccco2)nc1C=Nc1cccc(Cl)c1
- activity change, negative = inhibition [1]: -27%
- Potency [2]: > 20.6 µM

SMILES: Cc1cc(C)n(CC(=O)N2c3ccccc3Sc3ccccc32)n1
- activity change, negative = inhibition [1]: -8.25%
- Potency [2]: > 20.6 µM

SMILES: Cc1c(/C(O)=C2\C(=O)C(=O)N(CCCN(C)C)C2c2ccccc2)cnn1-c1ccccc1 (centres undefined)
- activity change, negative = inhibition [1]: -3.19%
- activity, negative = inhibition [3]: 0.518%
- Potency [2]: > 20.6 µM
- activation [4]: 3.31%

SMILES: Cc1ccc2[nH]c3c(N4CCCCCC4)ncnc3c2c1
- activity change, negative = inhibition [1]: -20.6%
- Potency [2]: > 20.6 µM

SMILES: CCSc1nnc(NC(=O)NC(CC)(C(F)(F)F)C(F)(F)F)s1
- activity change, negative = inhibition [1]: -15.5%
- Potency [2]: > 20.6 µM

SMILES: COc1ccc(/C(O)=C2\C(=O)C(=O)N(c3cc(C)on3)C2c2ccccc2OC)cc1 (centres undefined)
- activity change, negative = inhibition [1]: -12.4%
- Potency [2]: > 20.6 µM

SMILES: COc1cccc(-c2nc(NCC3CCCO3)c3ccccc3n2)c1O (centres undefined)
- activity change, negative = inhibition [1]: -22.6%
- Potency [2]: > 20.6 µM

SMILES: Oc1ccccc1-c1nc(NCc2ccco2)c2ccccc2n1
- activity change, negative = inhibition [1]: 19.5%
- Potency [2]: > 20.6 µM

SMILES: CC(C)(C)c1cc(-c2ccco2)c(C#N)c(SCC#N)n1
- activity change, negative = inhibition [1]: 28.8%
- Potency [2]: > 20.6 µM

SMILES: CNc1oc(-c2ccccc2Cl)nc1C#N
- activity change, negative = inhibition [1]: -4.94%
- activity, negative = inhibition [3]: -0.918%
- Potency [2]: > 20.6 µM
- activation [4]: 10.7%

SMILES: CCc1cc(=O)oc2c(CN3CCCC3)c(O)c(Cl)cc12
- activity change, negative = inhibition [1]: 12.3%
- activity, negative = inhibition [3]: 4.15%
- Potency [2]: > 20.6 µM
- Potency [4]: 7.94 µM (active)

SMILES: c1ccc(CN2CCN(c3ncnc4c3[nH]c3ccccc34)CC2)cc1
- activity change, negative = inhibition [1]: -15.1%
- Potency [2]: > 20.6 µM

SMILES: CCSc1nnc(NC(=O)C(CC)(C(F)(F)F)C(F)(F)F)s1
- activity change, negative = inhibition [1]: -19%
- Potency [2]: > 20.6 µM

SMILES: COCCCNC(=O)c1c(N)n(/N=C/c2cccnc2)c2nc3ccccc3nc12
- activity change, negative = inhibition [1]: -15.5%
- activity, negative = inhibition [3]: -20.9%
- Potency [2]: > 20.6 µM
- Potency [4]: 10 µM (active)

SMILES: Cc1c([C@H]2[C@@H](CC#N)C2(C)C)c2ccccc2n1C
- activity change, negative = inhibition [1]: -11.6%
- Potency [2]: > 20.6 µM

SMILES: CC(C)C[C@H]1C(=O)N2CCC[C@H]2[C@]2(O)O[C@](NC(=O)[C@@H]3C=C4c5cccc6[nH]c(Br)c(c56)CC4N(C)C3)(C(C)C)C(=O)N12 (some centres undefined)
- activity change, negative = inhibition [1]: -20.7%
- Potency [2]: > 20.6 µM

SMILES: Cc1nc(Sc2cccn2C)c(C(F)(F)F)c(=O)[nH]1
- activity change, negative = inhibition [1]: -5.32%
- activity, negative = inhibition [3]: -1.21%
- Potency [2]: > 20.6 µM
- activation [4]: 6.77%

SMILES: CC1CCN(c2oc(-c3ccccc3Cl)nc2C#N)CC1
- activity change, negative = inhibition [1]: -14%
- Potency [2]: > 20.6 µM

SMILES: CCCSc1nnc(NC(=O)Nc2ccc(F)cc2)s1
- activity change, negative = inhibition [1]: -11.2%
- Potency [2]: > 20.6 µM

SMILES: N#CC(C#N)C(c1ccsc1)c1c(-c2ccccc2)[nH][nH]c1=O (centres undefined)
- activity change, negative = inhibition [1]: -20.2%
- Potency [2]: > 20.6 µM
